Results filed as inconclusive are left out. The source made the active and inactive calls. Calls come from the whole dose curve; as a rule, active = well fitted inhibition curve with a large enough effect; inconclusive = small, poorly fitted or top-dose-only effect; inactive = flat fitted curve, though single readings scatter.
Assay: qHTS for Inhibitors of Plasmodium falciparum (HB3) proliferation (AID 504318);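 note: 0% = DMSO vehicle and -100% = artemisinin control; nearly all actives have a fitted effect of over 60% in size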
Conditions: P. falciparum HB3 in erythrocytes, SYBR Green DNA, 72 h; series mostly up to 7.21 µM; activity change, negative = inhibition: at the top concentration
Procedure, shortened: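 Parasite growth measured as SYBR Green DNA fluorescence (ex 485, em 535 nm) after overnight lysis following 72 h culture at 37 °C, 0.3% parasitemia, 2.5% hematocrit. Values normalized against DMSO and 0.29 uM artemisinin controls, with plate-stack correction.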

Activity change, negative = inhibition, inactive:
COCCN1C(=O)CC[C@@]23C1=NC(C(=O)OC)=C(C(=O)OC)[C@@H]2N(CC=C(C)C)c1ccccc13 -15.5%
COc1ccc([C@]23Cc4ccccc4[C@H](O2)c2c(cc(-c4ccccc4)oc2=O)O3)cc1 -0.895%
COCC=CC1=CC2=CC(=O)C(C)(OC(=O)c3cnc4ccccc4n3)C(=O)C2=CN1CCc1c[nH]c2ccccc12 (stereo not drawn) -9.92%
COc1cccc([C@H]2Oc3ccc(OC)cc3C(=NO[C@H](C)CN3CCCc4nc(C)c(C)cc43)[C@H]2O)c1 -15.5%
CC1(OC(=O)c2ccc(Cl)nc2)C(=O)C=C2C=C(c3ccsc3)OC=C2C1=O (stereo not drawn) -0.49%
CC(=O)O[C@@H]1C(CO[Si](C)(C)C(C)(C)C)=C(Br)C(=O)[C@@H]2O[C@]12C -10.6%
C#CC1(O)C2C=C(OC)C(=O)C1C(c1ccccc1)C2C (stereo not drawn) -6.92%
COc1ccc([C@]23Cc4cc(OC)c(OC)cc4[C@H](O2)c2c(cc(C)oc2=O)O3)cc1 -10.6%
COc1ccc(N2C(=O)N3[C@H](c4ccccc4)[C@@H](C)C[C@H]4c5ccccc5C[C@]43C2=O)cc1 -1.52%
C=CC[C@@H]1C=CC(ON=CC[C@@H]2C=C[C@@H](OC(C)=O)[C@@H](COC(C)=O)O2)[C@H](CO)O1 (stereo partly drawn) -6.29%
COC(=O)C1=C(C)N(CC2CC2)C(=O)NC1c1ccc(Br)cc1 (stereo not drawn) -4.45%
C[C@@H]1C=CCC(=O)N2[C@H](CC(=O)N[C@@H]1c1ccccc1)C[C@@H](C)[C@@H]2c1ccccc1 -10%
COc1ccc(COC(=O)NN=C2C[C@@H](O)[C@@H](O)[C@@H]3[C@H]4C(=O)N(C5CCCCC5)C(=O)[C@@H]4CC[C@H]23)cc1 -1.6%
